Experimental data reported in PubChem BioAssay AID624296 (National Center for Advancing Translational Sciences (NCATS), 2012).
The whole screen tested about 350,000 compounds, of which about 9,900 (2.8%) were called active. Where a call stands in place of a potency, no number is given. Another 15% or so got no clear call; they are omitted. Calls come from the whole dose curve; as a rule, active = well fitted activation curve with a large enough effect; inconclusive = small, poorly fitted or top-dose-only effect; inactive = no such curve, though single readings can be large or run the other way. Many of the other results were omitted from the sample, so actives are more common in it than they were.

test: A quantitative high throughput screen for small molecules that induce DNA re-replication in MCF 10a normal breast cells.; note: nearly all actives have a fitted effect of over 50% in size; conditions: MCF 10A DNA re-replication, Hoechst nuclear intensity, 48 h; series mostly up to 46.1 µM
Excerpt: H Molecular Libraries Probe Production Network [MLPCN]
NIH Chemical Genomics Center [NCGC]
Assay Provider: Melvin DePamphilis, NICHD, NIH
Eukaryotic cells normally restrict genome duplication to once per cell division. When this process is aberrant, DNA re-replication occurs when cells reinitiate DNA replication before the first round of replication is complete. DNA re-replication induces the DNA damage response, arrests cell proliferation, and triggers apoptosis. The cell cycle components cyclin A, Cdt-1, Cdc6 and geminin are critical regulators of this process and their misregulation results in DNA re-replication in normal and cancer cells. To identify compounds that induce re-replication in normal cells, an image-based assay was used to measure DNA content of nuclei, as detected by the fluorescent DNA binding dye, Hoechst. Cell nuclei were imaged by a fluorescence scanning plate imager and compounds that induce DNA re-replication were identified by the increase of nuclei with elevated fluorescence intensity
For screening, 250 cells in 5 uL/well were dispensed into black clear 1536-well plates (Aurora) using a solenoid-based dispenser. Following transfer of 23 nL compound or DMSO vehicle by a pin tool, the plates were incubated 48 hr at 37 C and 5% CO2. After addition of 1 uL/well Hoescht stain, the plates were incubated 40 min at 37 C, 5% CO2 and total intensity of fluorescent objects (nuclei) were enumerated by an Acumen Explorer Ex3 (TTP LabTech) fluorescence scanning plate imager (405 nm excitation, 500-530 nm emission).
Keywords: NIH Roadmap, MLPCN, MLI, MLSMR, qHTS, NCGC, DNA replication, cancer
Potency is the fitted concentration of half-maximal effect.

SMILES | Potency
CCOC(=O)Cc1csc(SCC(=O)Nc2ccc(C)cc2F)n1 | inactive
CC1CCN(C(=S)c2cccc([N+](=O)[O-])c2)CC1 | inactive
COc1ccc(C(=O)NCC2CCCCC2)cc1S(=O)(=O)N1CCCC1 | inactive
O=C(Nc1ccccc1)c1ccc(NC(=O)c2cccs2)cc1 | inactive
COc1cc(C2C(C(=O)c3ccc(C)o3)=C(O)C(=O)N2Cc2cccnc2)ccc1O (stereo not given) | inactive
COc1ccc(-c2cc3ccc(OCc4nn[nH]n4)cc3oc2=O)cc1 | inactive
COC(=O)c1ccc(C)c(NC(=O)Cn2c(C)csc2=O)c1 | inactive
CN(Cc1ccc(CNC[C@H]2O[C@@H](n3cnc4c(N)ncnc43)[C@H](O)[C@@H]2O)o1)S(C)(=O)=O | inactive
O=C(O)/C=C/c1cn(Cc2ccccc2)nc1-c1cccs1 | inactive
Cc1nc(-c2ccc(Cl)cc2)sc1C(=O)NN | 16.4 µM (active)
Cc1ccc(CNC(=O)CC(NC(=O)c2ccccc2)c2ccccc2)cc1 (stereo not given) | inactive
CCOc1ccccc1Nc1nnc(SCc2ccc(C(=O)OC)o2)s1 | 18.4 µM (active)
O=C(Nc1nc2ccc([N+](=O)[O-])cc2s1)c1ccc(S(=O)(=O)N2CCCc3ccccc32)cc1 | 2.59 µM (active)
CC[C@]12c3[nH]c4cc(CCC(=O)N(C)C)ccc4c3CCN1C(=O)[C@@H](CC(=O)NCCCN(C)C)C[C@@H]2C(=O)N1CCN(C(=O)c2ccco2)CC1 | inactive
O=C(O)C(c1cccs1)C1(O)CCCCC1 (stereo not given) | inactive
CCOC(=O)c1ccccc1NS(=O)(=O)c1c(C)nc2sccn2c1=O | inactive
COCCN1C(=O)N[C@@H](c2ccccc2)C(C(=O)OC)=C1C | inactive
CCN(C(=O)COC(=O)CCC(=O)c1cccs1)C1CCCCC1 | inactive
CC(=O)c1sc(NC(=O)CCN2C(=O)C3CC=CCC3C2=O)nc1-c1ccccc1 (stereo not given) | inactive
Cc1onc(-c2c(F)cccc2Cl)c1C(=O)N(C)CC(=O)Nc1cccc(F)c1 | inactive
O=C(CNC(=O)c1ccccc1Br)NNC(=O)c1cccs1 | inactive
CCOC(=O)C(NC(=O)CC(C)C)(Nc1sc2c(c1C(N)=O)CCCC2)C(F)(F)F (stereo not given) | inactive
CC1(C)Cc2c(cnn2-c2cccc(F)c2)C(NC(=O)c2cc[n+]([O-])cc2)C1 (stereo not given) | inactive
CCC(=O)Nc1ccc2nc(C)n(Cc3ccccc3Cl)c(=O)c2c1 | inactive
CCCNC(=S)N1CCCC(c2nc3ccccc3[nH]2)C1 (stereo not given) | inactive

SMILES | Potency
COc1ccc2sc(-c3ccc(S(C)(=O)=O)cc3)c(-c3ccc(C(N)=O)cc3)c2c1 | 25.9 µM (active)
CN(c1ccc(OCC(=O)O)cc1)S(=O)(=O)c1ccc2ccccc2c1 | inactive
CC1CCCCC1NC(=O)Cn1c(=O)cnc2ccccc21 (stereo not given) | inactive
Cc1cc(NC(=O)CSc2nc3ccccc3n2CC(C)C)no1 | inactive
Nn1c(SCC(=O)Nc2nccs2)nnc1-c1ccco1 | inactive
CN(C)C(=O)CCc1ccc2c3c([nH]c2c1)[C@]1(CCC2CCCC2)[C@@H](C(=O)N2CCOCC2)C[C@H](CC(=O)NCc2ccco2)C(=O)N1CC3 | inactive
OC(COc1ccc(Br)cc1)CN1CCCC1 (stereo not given) | inactive
CCc1nc(C)cn1S(=O)(=O)c1cc([N+](=O)[O-])ccc1Cl | 6.51 µM (active)
CCC1(C)Cc2c(sc3nc4n(c(=O)c23)CCCS4)CO1 (stereo not given) | inactive
O=C(Nc1ccc(Cl)cc1)c1cc2nc(C3CC3)cc(C(F)(F)F)n2n1 | 16.4 µM (active)
NC(=O)c1ncn([C@@H]2O[C@H](CN=C3NS(=O)(=O)c4ccccc43)[C@@H](O)[C@H]2O)n1 | inactive
COc1ccc(-c2csc(NC(=O)COC(=O)c3ccc(Br)o3)n2)cc1 | inactive
Cc1ccc2nc(N3CCN(C(=O)c4ccco4)CC3)sc2c1 | inactive
Cc1cccc(C(=O)OCC(=O)NC(C)C2CC3CCC2C3)c1O (stereo not given) | inactive
C#CCOCCOCCOCCNc1nc(N2CCN(C(=O)Cn3cc(CCCCN)nn3)CC2)nc(N2CCN(C(=O)[C@H](CCCCN)n3cc(CCC(=O)O)nn3)CC2)n1 | inactive
CCCOc1ccccc1C1CC(=O)Nc2cc3c(cc21)OCO3 (stereo not given) | 6.51 µM (active)
COc1cc(NS(=O)(=O)c2ccc(N/C=C(\C=O)c3nc4cc(Cl)ccc4o3)cc2)nc(OC)n1 | 20.6 µM (active)
CS(=O)(=O)c1ccc2nc(NC(=O)c3ccc(N4CCCC4=O)cc3)sc2c1 | inactive
O=C(CN1C(=O)C2C3CCC(C3)C2C1=O)Oc1ccc2ccccc2c1 (stereo not given) | inactive
CCCSc1ccc([C@H]2N[C@@](Cc3ccccc3)(C(=O)OC)[C@H]3C(=O)N(C)C(=O)[C@@H]23)cc1 | inactive
CN(C)c1ccc(CSc2ccccc2)cc1 | inactive
COc1ccc(C(=O)NC2CCCc3c2cnn3-c2cccc(C)c2C)c(OC)n1 (stereo not given) | 18.4 µM (active)
O=C(Cc1csc(Nc2nc(=S)[nH]c3ccccc23)n1)NCCCN1CCN(c2cccc(Cl)c2)CC1 | 14.6 µM (active)
CC(Sc1ccccc1F)C(=O)Nc1cccc(S(=O)(=O)N2CCOCC2)c1 (stereo not given) | inactive
COc1cc(NC(=O)COC(=O)c2cc(S(=O)(=O)N3CCOCC3)ccc2F)cc(OC)c1 | inactive
